Laboratory results published in the supplement of paper PMC6658780.
Structures can show the parent of a compound that is named as a salt. ± gives the standard deviation of the averaged measurements.

Test system: Klebsiella pneumoniae NCTC-13439
Experiment: percent growth inhibition of drug + antibiotic vs DMSO control; higher = more growth inhibition
Details: antibiotic (0.125x MIC): ciprofloxacin; 20 µM

Row | SMILES | percent growth inhibition
1 | NC1CCN(c2c(F)cc3c(=O)c(C(=O)O)cn(C4CC4)c3c2Cl)C1 (stereo unspecified) [Clinafloxacin] | 93.36 ± 0.75%
2 | C#C[C@]1(OC(C)=O)CC[C@H]2[C@@H]3CCC4=CC(=NO)CC[C@@H]4[C@H]3CC[C@@]21CC (mixture of isomers) [Norgestimate] | 4.4 ± 13%
3 | O=C(OCC(O)CO)c1ccccc1Nc1ccnc2cc(Cl)ccc12 (stereo unspecified) [Glafenine hydrochloride] | 5.01 ± 4.3%
4 | CC(=O)CCCCn1c(=O)c2c(ncn2C)n(C)c1=O [Pentoxifylline] | 5.4 ± 5.5%
5 | NC1CCN(c2nc3c(cc2F)c(=O)c(C(=O)O)cn3-c2ccc(F)cc2F)C1 (stereo unspecified) [Tosufloxacin hydrochloride] | 99.03 ± 0.4%
6 | NC(=O)N/N=C/c1ccc([N+](=O)[O-])o1 [Nitrofural] | 16.3 ± 2.7%
7 | COc1c(N2CCNC(C)C2)c(F)cc2c(=O)c(C(=O)O)cn(C3CC3)c12 (stereo unspecified) [Gatifloxacin] | 96.7 ± 1.2%
8 | N=C(NCCCCCCNC(=N)NC(=N)Nc1ccc(Cl)cc1)NC(=N)Nc1ccc(Cl)cc1 [Chlorhexidine] | 100.15 ± 0.021%
9 | Cc1c(F)c(N2CCNC(C)C2)cc2c1c(=O)c(C(=O)O)cn2C1CC1 (stereo unspecified) [Grepafloxacin] | 51.2 ± 18%
10 | CCN1CCN(c2cc3c(cc2F)c(=O)c(C(=O)O)cn3C2CC2)CC1 [Enrofloxacin] | 73.1 ± 13%
11 | Cc1nc2n(c(=O)c1CCN1CCC(c3noc4cc(F)ccc34)CC1)CCCC2 [Risperidone] | -11.1 ± 3%
12 | COc1c(N2C[C@@H]3CCCN[C@@H]3C2)c(F)cc2c(=O)c(C(=O)O)cn(C3CC3)c12 [Moxifloxacin] | 99.24 ± 0.54%

Same assay, conditions: antibiotic (0.125x MIC): tigecycline; 7 µM

Row | SMILES | percent growth inhibition
13 | C[C@H](N)[C@H](O)c1cccc(O)c1 [Metaraminol bitartrate] | 8.48 ± 9.5%
14 | NC1CCN(c2c(F)cc3c(=O)c(C(=O)O)cn(C4CC4)c3c2Cl)C1 (stereo unspecified) [Clinafloxacin] | 14.4 ± 11%
15 | CC(=O)CCCCn1c(=O)c2c(ncn2C)n(C)c1=O [Pentoxifylline] | 1.34 ± 3.2%
16 | COc1c(N2CCNC(C)C2)c(F)cc2c(=O)c(C(=O)O)cn(C3CC3)c12 (stereo unspecified) [Gatifloxacin] | 17.5 ± 19%
17 | Cc1c(F)c(N2CCNC(C)C2)cc2c1c(=O)c(C(=O)O)cn2C1CC1 (stereo unspecified) [Grepafloxacin] | 7.09 ± 6.5%
18 | CCN1CCN(c2cc3c(cc2F)c(=O)c(C(=O)O)cn3C2CC2)CC1 [Enrofloxacin] | 7.12 ± 1.8%
19 | COc1c(N2C[C@@H]3CCCN[C@@H]3C2)c(F)cc2c(=O)c(C(=O)O)cn(C3CC3)c12 [Moxifloxacin] | 14.4 ± 14%

Same assay, conditions: antibiotic (0.125x MIC): tigecycline; 20 µM

Row | SMILES | percent growth inhibition
20 | C[C@H](N)[C@H](O)c1cccc(O)c1 [Metaraminol bitartrate] | -12.7 ± 7%
21 | COc1ccc(OC)c(C(O)CNC(=O)CN)c1 (stereo unspecified) [Midodrine hydrochloride] | -2.55 ± 3.2%
22 | NC1CCN(c2c(F)cc3c(=O)c(C(=O)O)cn(C4CC4)c3c2Cl)C1 (stereo unspecified) [Clinafloxacin] | 96.8 ± 4.4%
23 | CC(=O)CCCCn1c(=O)c2c(ncn2C)n(C)c1=O [Pentoxifylline] | 4.32 ± 0.75%
24 | N=C(NCCCCCCNC(=N)NC(=N)Nc1ccc(Cl)cc1)NC(=N)Nc1ccc(Cl)cc1 [Chlorhexidine] | 100.14 ± 0.079%
25 | CCN1CCN(c2cc3c(cc2F)c(=O)c(C(=O)O)cn3C2CC2)CC1 [Enrofloxacin] | 69.6 ± 9.7%
26 | COc1c(N2C[C@@H]3CCCN[C@@H]3C2)c(F)cc2c(=O)c(C(=O)O)cn(C3CC3)c12 [Moxifloxacin] | 99.69 ± 0.6%
